Screening data (PubChem)
Rows were chosen to be rich in hits. Some 18% of all compounds tested hit in one or more screens of this group.
TDP1 cell CPT – DT40-hTDP1 cell growth loss with CPT. Potency, µM (titrated, usually from 46.2 µM), for the others: at the top dose activity change, negative = growth inhibition, usual class: inhibitors. hit rate 12% among 420,000. AID 686979. chicken DT40 Tdp1-/-;hTDP1 cells + 20 nM CPT, ATP luminescence, 48 h; note: potency is the fitted concentration of half-maximal effect; % is set by controls: 0 for no effect and ±100 for the full control effect; nearly all actives have a fitted effect of over 55% in size
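Cell growth measured by CellTiter-Glo luminescence after a minimum 48 h, 37 C compound exposure with 20 nM CPT in Tdp1-knockout DT40 cells stably expressing hTDP1, seeded 400/well; qHTS titration format.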
TDP1 cell noCPT – qHTS for Inhibitors of human tyrosyl-DNA phosphodiesterase 1 (TDP1): qHTS in cells in absence of CPT | DT40 Tdp1-/- hTDP1 cells, no CPT, ATP luminescence, 48 h | Potency, µM (doses to about 46.2 µM), for the others: at the top dose activity change, negative = growth inhibition, hits mostly inhibitors | hit rate 15% among 420,000 | AID 686978, 2013; note: potency is the fitted concentration of half-maximal effect; % is set by controls: 0 for no effect and ±100 for the full control effect; nearly all actives have a fitted effect of over 55% in size
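Cells were dispensed at 400 per well, compounds added by pin tool, plates incubated ≥48 hr at 37 °C, then CellTiter-Glo added for 30 min at room temperature before luminescence reading. Line: DT40 Tdp1-/- complemented with hTDP1; camptothecin omitted.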
HepG2 viability – counter-screen for TGF-b inhibitors: cytotoxicity in HepG2 cells; Potency, µM (top dose mostly 46.1 µM), without a hit: at the top dose activity change, negative = cytotoxicity, hits mostly cytotoxic; HepG2 CAGA-GFP viability, ATP luminescence, 18 h; hit rate 0.76% among 410,000; note: potency is the fitted concentration of half-maximal effect
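HepG2 CAGA-GFP cells (1000/well, DMEM with 1% FBS) received compound, then TGF-beta at 500 pg/mL final, and were incubated 18 hours at 37 degrees C. Viability was read by CellTiter-Glo luminescence. Media-only wells were set as complete cell-killing and DMSO as no toxicity.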
IL1B secr inh – inflammasome signaling inhibition, IL-1 beta readout. activity change, % at 57.5 µM. AID 743279. hit rate 4.7% among 360,000. THP-1 LPS/ATP IL-1B secretion, AlphaLISA, 16 h; active compounds read low; in the data active = activity change below about -50%; inconclusive = mostly about -30% to -49%; note: % is set by controls: 0 for no effect and ±100 for the full control effect
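THP-1 cells pretreated 1 hr with compounds (up to 57.5 uM final), then stimulated with LPS (250 ng/mL final) plus ATP (1.25 mM final); secreted IL-1B measured by AlphaLISA after 16 hr, decreased signal indicating inhibition.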
TDP1 inh – inhibitors of human tyrosyl-DNA phosphodiesterase TDP1 | Potency, µM (top dose mostly 130 µM), without a hit: at the highest dose activity change, negative = inhibition, most hits filed as inhibitors | recombinant TDP1, AlphaScreen DNA substrate cleavage | hit rate 0.28% among 350,000 | AID 485290 | Q9NUW8; note: potency is the fitted concentration of half-maximal effect; % is set by controls: 0 for no effect and ±100 for the full control effect; nearly all actives have a fitted effect of over 40% in size
Target sequence (Q9NUW8 whole entry, looked up): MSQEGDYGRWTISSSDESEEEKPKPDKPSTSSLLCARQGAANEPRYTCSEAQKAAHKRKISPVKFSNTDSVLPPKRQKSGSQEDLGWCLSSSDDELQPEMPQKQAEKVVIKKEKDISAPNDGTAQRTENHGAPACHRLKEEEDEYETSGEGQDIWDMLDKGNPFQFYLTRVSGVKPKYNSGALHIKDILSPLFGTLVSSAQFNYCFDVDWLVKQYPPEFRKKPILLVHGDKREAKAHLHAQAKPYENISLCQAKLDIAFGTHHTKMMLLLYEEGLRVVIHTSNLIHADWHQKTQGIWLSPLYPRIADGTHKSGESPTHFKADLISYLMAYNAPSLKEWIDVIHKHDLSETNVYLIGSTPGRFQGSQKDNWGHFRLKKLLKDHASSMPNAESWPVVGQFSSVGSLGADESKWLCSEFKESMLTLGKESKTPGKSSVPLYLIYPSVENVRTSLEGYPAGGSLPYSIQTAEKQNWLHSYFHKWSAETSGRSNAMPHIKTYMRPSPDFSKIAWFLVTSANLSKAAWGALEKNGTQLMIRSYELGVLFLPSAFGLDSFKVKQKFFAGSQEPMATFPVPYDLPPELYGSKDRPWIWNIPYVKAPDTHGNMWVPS
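E. coli-derived human Tdp1, 1 nM final. Cpd preinc 15 min RT; substrate 15 nM final, 5 min RT; AS bead mix 10 ug/ml final, 10 min RT. Signal loss = tyrosine-FITC cleavage. No-enzyme wells = max signal.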
TGFb SMAD3 inh – blocks TGF-b signaling. Potency, µM (highest dose often 46.1 µM), without a hit: at the top dose activity, negative = inhibition, usual class: inhibitors. AID 588855. hit rate 1.2% among 410,000. HepG2 CAGA-GFP TGF-b/SMAD3 reporter, GFP fluorescence, 18 h; TGF-beta stimulated, 500 pg/mL final; note: potency is the fitted concentration of half-maximal effect; % is set by controls: 0 for no effect and ±100 for the full control effect; nearly all actives have a fitted effect of over 65% in size
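Cell-based qHTS in HEPG2 carrying a CAGA-GFP Smad reporter; compounds added before 500 pg/mL final TGF-beta, 18 h incubation at 37 degrees C, GFP fluorescence quantified per cell by imaging cytometry.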
* = called active by the depositor; ? = inconclusive; . = no result given; [ ] = remark or other dose. Unless noted, calls come from the whole dose curve; as a rule, active = well fitted curve in the direction sought with a large enough effect; inconclusive = small, poorly fitted or top-dose-only effect, or another doubt; inactive = no such curve, though single readings can be large; an effect the other way counts as inactive or inconclusive.

SMILES | TDP1 cell CPT | TDP1 cell noCPT | HepG2 viability | IL1B secr inh | TDP1 inh | TGFb SMAD3 inh
COc1ccccc1C1CCN(C(=O)c2cnn(-c3ccccc3)c2C)CC1 | 20.6µM* | 14.6µM* | -13.4% | -6.8 | 5.1% | -24.1%
Cc1ccccc1N1CCN(c2ncnc3c2cnn3Cc2ccc(Cl)cc2)CC1 | 13µM* | 13µM* | -27.8% | ? | 1.0% | ?
COc1ccc(S(=O)(=O)N2CCC(C(=O)Oc3cccc(C)c3)CC2)cc1OC | -10.4% | 10.4% | 4.7% | 5.3 | 0.2% | 2.5%
Cc1nn(Cc2ccc(F)cc2)c(C)c1NC(=O)CCCn1nc([N+](=O)[O-])cc1C | -2.0% | 23.5% | 17.5% | 22.2 | 1.6% | 0.4%
COc1cc2c(cc1OC)CN(C(=O)/C=C/c1cc(OC)c(OC)c(OC)c1)CC2 | ? | 9.2µM* | -3.1% | -11.7 | . | 1.2%
CCc1ccccc1N(C(=O)c1snc(C(N)=O)c1N)C(C(=O)NCC1CCCO1)c1ccc(C)o1 (stereo not given) | 11.6µM* | 10.3µM* | -4.4% | -8.7 | 7.8% | 0.6%
CCOC(=O)C1=C(C(=O)OCC)N(CC2CCCCC2)CCC1=O | -11.2% | -19.1% | 12.7% | 17.6 | . | -0.3%
COc1ccc(NS(=O)(=O)c2ccc(-c3coc(C)n3)cc2)c(OC)c1 | 23.1µM* | -28.9% | -0.9% | 16.1 | 5.0% | ?
Cc1occc1C(=O)N/N=C/c1ccc(Cl)c([N+](=O)[O-])c1 | ? | ? | -8.3% | -72.1* | -2.6% | -1.3%
CCOc1ccc2nc(N3CCCC(C(=O)N4CCN(CC)CC4)C3)sc2c1 (stereo not given) | -3.8% | -22.5% | -4.7% | -2.3 | 4.9% | 4.6%
CC(C)CCNC(=O)CSc1c2c(nc3ccc(Cl)cc13)CCCC2 | ? | ? | -36.2% | . | 4.7% | ?
O=c1oc2ccccc2c(N2CCCC2)c1[N+](=O)[O-] | -18.1% | -29.6% | -21.0% | -4.2 | 6.3% | 3.5%
COc1ccc(Cn2nnnc2CN(Cc2cc3ccc(C)cc3[nH]c2=O)C2CCCC2)cc1 | 9.2µM* | 13µM* | -35.7% | -24.6 | 8.2% | ?
N#Cc1ccc(/C=C/C(=O)c2cccnc2)cc1 | 10.3µM* | 14.6µM* | -125.5% | ? | 8.0% | ?
O=C(/C=C/c1c(F)cccc1Cl)c1ccc(O)cc1 | ? | 23.1µM* | -59.2% | ? | 4.8% | ?
O=c1[nH]c(CSc2ccccn2)nc2c1oc1ccccc12 | -28.6% | -21.9% | -5.5% | -2.5 | -0.6% | 1.8%
COc1ccc(CCn2cnc3c([nH]c4ccccc43)c2=O)cc1 | -3.4% | -8.4% | 2.7% | 0.0 | -9.6% | 5.5%
COC(=O)c1ccc(Cn2c(SCc3ccccc3F)nc3ccncc32)cc1 | ? | ? | -2.6% | . | 2.0% | -26.5%
N#C/C(=C\c1ccc(N2CCOCC2)o1)C(=O)NC1CCCCC1 | -20.4% | ? | 5.4% | -9.9 | 2.4% | 29.7%
COc1ccc(CCNC(=O)CCc2c(C)nc3c4c(C)cc(C)nc4nn3c2C)cc1OC | ? | 16.4µM* | 1.0% | . | 0.0% | 0.4%
O=C(/C=C/c1ccccc1Cl)c1ccc(O)cc1 | 16.4µM* | 14.6µM* | -29.0% | -95.2* | 5.1% | ?
COc1ccc(/C=C/C(=O)c2ccc[nH]2)c(OC)c1OC | -0.4% | ? | -18.8% | -28.7 | 0.0% | 35.1%
COC(=O)c1ccc(C(C(=O)NC2CCCCC2)N(CCc2ccccc2)C(=O)Cc2cccs2)cc1 (stereo not given) | 5.17µM* | 6.51µM* | 10.0% | 19.1 | -1.1% | -21.8%
